{"source": "PubChem BioAssay (NCATS)", "note": "Results filed as inconclusive are left out. Calls of active or inactive are those of the source. Calls follow the shape of the dose curve; as a rule, active = well fitted cell-killing curve with a large enough effect; inconclusive = small, poorly fitted or top-dose-only effect; inactive = flat fitted curve, though single readings scatter.", "data": [{"assay": "Cellular viability qHTS for adrenocortical cancer (ACC) cell line NCI-H295R (AID 1963990); also: nearly all actives have a fitted effect of over 60% in size", "details": "CellTiter-Glo ATP luminescence, 48 h; series mostly up to 46.1 µM; activity change, negative = viability loss: at the top concentration", "text": "PI: Naris Nilubol, MD Surgical Oncology Program, National Cancer Institute (NCI) National Institute of Health (NIH), Bethesda, Maryland Adrenocortical cancer (ACC) is a rare malignancy with poor survival outcomes and few treatment options. Currently, mitotane is the only FDA-approved therapy for ACC. Although adjuvant radiation therapy is rarely utilized, it has the potential to improve survival in select cases. Through a quantitative high-throughput drug screen (qHTS), we identified auranofin (AF), a thioredoxin reductase (TXNRD) inhibitor, as a promising candidate drug. This study aims to evaluate whether AF can enhance the efficacy of radiation therapy in the treatment of ACC. Two human ACC cell lines, SW-13 and NCI-H295R, were screened using the National Center for Advancing Translational Sciences (NCATS) Pharmaceutical Collection (NPC) and the Mechanism Interrogation PlatE (MIPE) library (~4,991 compounds). CellTiter-Glo (Cat # G7570, Promega, Madison, WI) was utilized to measure cell viability. Described herein are the results of the corresponding viability assay.\nPROTOCOL TABLE (as described by Inglese J, Shamu CE and Guy RK. 2007) SEQUENCE No. (e.g., 1, 2, 3, etc.); […] (e.g., Cells, Incubation, Reagent, etc.); VALUE; DESCRIPTION. 1; Cells; 5 uL; white, solid-bottom, 1536-well tissue-culture treated plates. 2; Time; overnight culture at 37C with 5% CO2. 3; Compounds and control; 23 nL; Kalypsis pin tool (Wako USA) equipped with a 1536-well pin head to transfer to the assay plates. 4; Time; 48 hours; 37C with 5% CO2. 5; Reagent; 4 uL; CellTiter-Glo luminescent substrate mix. 6; Time; 20 min at room temperature. 7; Detection; Luminescence; ViewLux plate reader NOTES (numbers refer to Sequence numbers above) 1. NCI-H295R cells were harvested from a T175 flask and resuspended in ITS-supplemented DMEM serum-free medium at a concentration of 300 000 cells/mL. Then 5 uL of resuspended cells were dispensed into each well of white, solid-bottom, 1536-well tissue-culture-treated plates using a multidrop combi dispenser. The plates were covered with stainless steel gasket lids. 2-3. The plates were cultured overnight at 37C with 5% CO2. Twenty-three nL of compounds (eight selected concentrations from the NPC / MIPE) or positive control (10 mM stock of bortezomib) in DMSO was transferred to each well of the assay plate using a pin tool (Kalypsys, San Diego, CA, USA). The final concentration of the compounds in the 5 uL assay volume ranged from 0.5 nM to 46 uM. 4-6. After 48 hours of incubation at 37C and 5% CO2, 4 uL of CellTilter-Glo luminescent substrate mix (Promega, Madison, WI, USA) was added to each well. Then the plates were incubated for 20 minutes at room temperature. 7. After incubation, luminescence was measured using a ViewLux plate reader (PerkinElmer, Waltham, MA, USA) with a clear filter was used to measure the number of metabolically competent cells. To determine compound activity in the qHTS assay, the titration-response data for each sample was plotted and modeled by a four-parameter logistic fit yielding IC50 and efficacy (maximal response) values. Raw plate reads for each titration point were normalized relative to positive control ([…], 100% inhibition) and DMSO-only wells (basal, 0%). REFERENCES: Inglese J, Shamu CE and Guy RK, Reporting data from high throughput screening of small molecule libraries, Nature Chemical Biology, 2007, 3(8): 438-441. doi.org/10.1038/nchembio0807-438.", "values": [{"compound": "O=C(O)c1ccc(CN2CCC(CN[C@@H]3C[C@H]3c3ccccc3)CC2)cc1", "activity change, negative = viability loss": "14.5% (inactive)"}, {"compound": "CC(CN(C)C)C(C)(O)Cc1ccc(Cl)cc1", "note": "(stereo not given)", "activity change, negative = viability loss": "-5.75% (inactive)"}, {"compound": "COc1ccc(Nc2nccc(NCCO)n2)cc1", "activity change, negative = viability loss": "-14% (inactive)"}, {"compound": "COc1ccc2[nH]cc(CCNC(C)=O)c2c1", "Potency": "inactive"}, {"compound": "CNc1ncc2cc(-c3cc(NC(=O)NCCC(C)(C)C)c(F)cc3C)c(C)nc2n1", "Potency": "17.8 µM (active)"}, {"compound": "CNC(=O)c1ccccc1Nc1nc(Nc2ccc(N3CCOCC3)cc2OC)ncc1Cl", "Potency": "0.631 µM (active)"}, {"compound": "COc1ccc(-c2cc(=O)c3c(O)cc(O)cc3o2)cc1O", "activity change, negative = viability loss": "-16.1% (inactive)"}, {"compound": "COc1ccnc2[nH]cc(C(=O)C(=O)N3CCN(C(=O)c4ccccc4)C[C@H]3C)c12", "activity change, negative = viability loss": "-0.186% (inactive)"}, {"compound": "CN[C@@H](C)[C@H]1[C@H](O)C[C@@]2(C)[C@@H]3CC[C@H]4C(C)(C)[C@@H](NC)CC[C@@]45C[C@@]35CC[C@]12C", "activity change, negative = viability loss": "-14.8% [at 9.17 µM] (inactive)"}, {"compound": "CN=C(NC#N)NCCSCc1nc[nH]c1C", "activity change, negative = viability loss": "-29.4% (inactive)"}, {"compound": "C=C1[C@H](OC(=O)/C=C(\\C)CC)C[C@@H](C(C)C)[C@@H]2[C@H]([C@@H](C)OC(C)=O)C(=O)C[C@@H]12", "activity change, negative = viability loss": "13.4% (inactive)"}, {"compound": "CC(C)NCC(O)c1ccc(NS(C)(=O)=O)cc1", "note": "(stereo not given)", "activity change, negative = viability loss": "-11.7% (inactive)"}, {"compound": "CC(=O)OC[C@H]1O[C@@](COC(C)=O)(O[C@H]2O[C@H](COC(C)=O)[C@@H](OC(C)=O)[C@H](OC(C)=O)[C@H]2OC(C)=O)[C@@H](OC(C)=O)[C@@H]1OC(C)=O", "activity change, negative = viability loss": "0.982% (inactive)"}, {"compound": "COc1ccc(-n2c(C)c([N+](=O)[O-])c3ccc(O)cc32)cc1", "activity change, negative = viability loss": "-17% (inactive)"}, {"compound": "COC(=O)[C@@H]1[C@H]2C[C@H]3c4[nH]c5ccccc5c4CCN3C[C@@H]2CC[C@@H]1O", "activity change, negative = viability loss": "-8.98% (inactive)"}, {"compound": "Cc1ccc(S(=O)(=O)NC(=O)NN2CC3CCCC3C2)cc1", "note": "(stereo not given)", "Potency": "inactive"}, {"compound": "Cc1ccccc1-n1nc(-c2c(-c3ccc(F)cc3)nn3c2NC[C@@H](CO)C3)ccc1=O", "activity change, negative = viability loss": "-6.55% (inactive)"}, {"compound": "CCCCCCNC(=O)n1cc(F)c(=O)[nH]c1=O", "activity change, negative = viability loss": "-28.5% (inactive)"}, {"compound": "NS(=O)(=O)c1cc(C(=O)NN2C[C@H]3[C@H]4CCC(C4)[C@H]3C2)ccc1Cl", "activity change, negative = viability loss": "29.1% (inactive)"}, {"compound": "O=C(/C=C/c1cccc(S(=O)(=O)Nc2ccccc2)c1)NO", "Potency": "2.51 µM (active)"}, {"compound": "C[C@@H](OC[C@@]1(c2ccccc2)CC[C@]2(CCC(=O)N2)CN1)c1cc(C(F)(F)F)cc(C(F)(F)F)c1", "Potency": "25.1 µM (active)"}, {"compound": "O=C(OCC(COC(=O)c1cccnc1)(COC(=O)c1cccnc1)COC(=O)c1cccnc1)c1cccnc1", "activity change, negative = viability loss": "-26.9% (inactive)"}, {"compound": "O=C1NC(O)CCN1[C@@H]1O[C@H](CO)[C@H](O)[C@H]1O", "note": "(stereo not given in full)", "activity change, negative = viability loss": "9.12% (inactive)"}, {"compound": "CCCC(=O)Nc1ccc(OCC(O)CNC(C)C)c(C(C)=O)c1", "note": "(stereo not given)", "activity change, negative = viability loss": "-8.09% (inactive)"}, {"compound": "CC(C)(C)NCC(O)COc1ccc(NC(=O)NC2CCCCC2)cc1", "note": "(stereo not given)", "activity change, negative = viability loss": "-1.52% (inactive)"}, {"compound": "Oc1ccccc1-c1nnco1", "activity change, negative = viability loss": "7.45% (inactive)"}, {"compound": "CC(C)C[C@H](NC(=O)c1cc2ccccc2s1)C(=O)N1CCN(C(=O)[C@H](CO)NS(=O)(=O)c2ccc(Cl)cc2Cl)CC1", "Potency": "25.1 µM (active)"}, {"compound": "CN1C(=O)CC[C@H]1c1cccnc1", "activity change, negative = viability loss": "6.5% (inactive)"}, {"compound": "COc1ccc2nc3cc(Cl)ccc3c(Nc3cc(CN4CCCC4)c(O)c(CN4CCCC4)c3)c2n1", "Potency": "5.62 µM (active)"}, {"compound": "Cc1cc(-c2ncc(CC(=O)Nc3ccc(-c4cnccn4)cn3)cc2C)ccn1", "activity change, negative = viability loss": "18.2% (inactive)"}, {"compound": "C[C@@H]1C[C@H]2[C@@H]3CCC4=CC(=O)C=C[C@]4(C)[C@@]3(F)[C@@H](O)C[C@]2(C)[C@H]1C(=O)CO", "activity change, negative = viability loss": "2.27% (inactive)"}, {"compound": "CN(C)S(=O)(=O)c1ccc2c(c1)C(=Cc1cc3c([nH]1)CCCC3)C(=O)N2", "activity change, negative = viability loss": "-7.62% (inactive)"}, {"compound": "COc1ccc2cccc(CCNC(C)=O)c2c1", "Potency": "inactive"}, {"compound": "CCC1NC(=O)c2cc(S(N)(=O)=O)c(Cl)cc2N1", "note": "(stereo not given)", "activity change, negative = viability loss": "2.83% (inactive)"}, {"compound": "CC#CCn1c(N2CCC[C@@H](N)C2)nc2c1c(=O)n(Cc1nc(C)c3ccccc3n1)c(=O)n2C", "activity change, negative = viability loss": "1.91% (inactive)"}, {"compound": "NC(=O)NNc1ccccc1", "activity change, negative = viability loss": "-10.1% (inactive)"}, {"compound": "COC(=O)C1=C(C)NC(C)=C(C(=O)OCC(C)C)C1c1ccccc1[N+](=O)[O-]", "note": "(stereo not given)", "Potency": "16.4 µM (active)"}, {"compound": "CC(=O)OCC(COC(C)=O)OC(C)=O", "activity change, negative = viability loss": "-2.06% (inactive)"}, {"compound": "C[n+]1ccccc1/C=N/O", "activity change, negative = viability loss": "-13.7% (inactive)"}, {"compound": "C[C@@H](NCc1cc2ccccc2[nH]1)c1cccc2ccccc12", "Potency": "12.6 µM (active)"}]}]}
